This is part of a sample that, as a whole, favours compounds with a hit. Of some 79,000 tested, about 15% had one in any assay. Activity calls are given as the source filed them. No stated cut-off is given here; in the data, active means growth inhibition above about 70%; inactive means the rest.
Key:
[1] = NCI Yeast Anticancer Drug Screen. Data for the rad52 strain (AID 147);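 further: 0% = growth of vehicle-treated control cultures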; conditions: S. cerevisiae rad52 mutant growth inhibition, hits give high values
In short: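 Vehicle-treated cultures served as the reference for growth inhibition of compound-exposed yeast bearing a DNA repair mutation.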

[2] = NCI Yeast Anticancer Drug Screen. Data for the wt1 strain (AID 149);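 further: 0% = growth of vehicle-treated wt1 cultures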; conditions: S. cerevisiae wt1 strain (SPY 50644) growth inhibition, hits give high values
In short: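 Growth inhibition read against vehicle controls after compound exposure of the wt1 yeast strain.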

[3] = NCI Yeast Anticancer Drug Screen. Data for the rad50EPP+ strain (AID 151);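 further: 0% = growth of vehicle-treated control cultures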; conditions: S. cerevisiae rad50 mutant strain, hits give high values
In short: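 In this screen, rad50EPP+ yeast were exposed to compounds. Growth inhibition was scored against vehicle-treated controls.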

[4] = NCI Yeast Anticancer Drug Screen. Data for the mgt1 strain (AID 153); conditions: S. cerevisiae mgt1 mutant growth inhibition, hits give high values
In short: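 mgt1 strain exposed; growth vs vehicle control recorded as inhibition.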

[5] = NCI Yeast Anticancer Drug Screen. Data for the rad50 strain (AID 155);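 further: 0% = growth of vehicle-only cultures of the same strain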; conditions: S. cerevisiae rad50 strain growth inhibition, hits give high values
In short: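 Readout: growth inhibition relative to vehicle-treated cultures. Compound exposure was carried out in a genetically defined yeast strain deficient in DNA damage repair.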

[6] = NCI Yeast Anticancer Drug Screen. Data for the mec2-1 strain (AID 157); conditions: S. cerevisiae mec2-1 strain, hits give high values
In short: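 Vehicle-treated cultures served as reference for growth inhibition of compound-exposed mec2-1 yeast.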

[7] = NCI Yeast Anticancer Drug Screen. Data for the rad14 strain (AID 159);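 further: 0% = growth of vehicle-treated control cultures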; conditions: S. cerevisiae rad14 strain growth inhibition, hits give high values
In short: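 Growth inhibition vs vehicle controls; genetically altered yeast strain (DNA damage repair defect) treated with test compounds.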

[8] = NCI Yeast Anticancer Drug Screen. Data for the sgs1 mgt1 strain (AID 161);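 further: 0% = growth of cultures given vehicle only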; conditions: S. cerevisiae sgs1 mgt1 strain, hits give high values
In short: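 Read-out: growth inhibition vs vehicle controls. Cells: mutant yeast strain deficient in DNA damage repair.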

[9] = NCI Yeast Anticancer Drug Screen. Data for the CLN2oe strain (AID 163);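 further: 0% = growth of vehicle-only control cultures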; conditions: S. cerevisiae CLN2oe strain, hits give high values
In short: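 Inhibition relative to vehicle-treated yeast is reported. Cells: strain with genetic alteration in cell-cycle control, grown with compound.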

[10] = NCI Yeast Anticancer Drug Screen. Data for the cln2 rad14 strain (AID 165);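 further: 0% = growth equal to vehicle treated cultures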; conditions: S. cerevisiae cln2 rad14 strain, hits give high values
In short: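 Each compound was tested on cln2 rad14 yeast. Inhibition of growth was calculated against vehicle-exposed controls.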

[11] = NCI Yeast Anticancer Drug Screen. Data for the bub3 strain (AID 167); conditions: S. cerevisiae bub3 mutant strain, hits give high values
In short: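 Readout: yeast growth inhibition, expressed relative to vehicle-only wells. The test organism is a mutant strain from a panel with lesions in DNA repair or checkpoint genes.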

[12] = NCI Yeast Anticancer Drug Screen. Data for the wt2 strain (AID 169);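 further: 0% = growth of vehicle-treated yeast cultures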; conditions: S. cerevisiae wt2 strain growth inhibition, hits give high values
In short: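 Inhibition of yeast growth was determined after compound treatment, normalised to controls receiving only vehicle.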

[13] = NCI Yeast Anticancer Drug Screen. Data for the mlh1 strain (AID 171);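 further: 0% = growth of vehicle-treated control cultures of the same strain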; conditions: S. cerevisiae mlh1 strain growth inhibition, hits give high values
In short: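 Vehicle-normalised growth inhibition of a repair- or checkpoint-altered yeast strain following compound treatment.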

[14] = NCI Yeast Anticancer Drug Screen. Data for the sgs1 strain (AID 173);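 further: 0% = growth of vehicle-only control cultures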; conditions: S. cerevisiae sgs1 mutant, hits give high values
In short: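 Screen format: yeast with repair or checkpoint alterations, compound exposure, growth read relative to vehicle.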

[15] = NCI Yeast Anticancer Drug Screen. Data for the mlh1 rad18 strain (AID 175); conditions: S. cerevisiae mlh1 rad18 strain growth inhibition, hits give high values
In short: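 Vehicle-treated cultures served as the reference for growth inhibition in a yeast strain carrying DNA damage repair alterations exposed to each compound.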

[16] = NCI Yeast Anticancer Drug Screen. Data for the rad18 strain (AID 177); conditions: S. cerevisiae rad18 mutant growth inhibition, hits give high values
In short: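 Test articles were incubated with altered yeast defective in DNA damage repair. Results are given as inhibition of growth versus vehicle.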

[17] = at 5.0 µM (retest, dose inferred, filed as 0.5)
[18] = at 50.0 µM (retest, dose inferred, filed as 5.0)

Measured: growth inhibition

O=C(O)/C=C\C(=O)Nc1ccc2c(c1)Cc1cc(Cl)ccc1-2
inactive: [1]; at 1.2 µM -3% | [1]; at 3.7 µM -3% | [1]; at 11.0 µM -3% | [1]; at 33.0 µM 2% | [1]; at 100.0 µM 19% | [2]; at 1.2 µM -3% | [2]; at 3.7 µM -3% | [2]; at 11.0 µM -6% | [2]; at 33.0 µM -5% | [2]; at 100.0 µM 0% | [3]; at 1.2 µM -3% | [3]; at 3.7 µM 8% | [3]; at 11.0 µM 14% | [3]; at 33.0 µM 28% | [4]; at 1.2 µM -3% | [4]; at 3.7 µM -5% | [4]; at 11.0 µM -1% | [4]; at 33.0 µM -4% | [4]; at 100.0 µM 22% | [5]; at 1.2 µM -3% | [5]; at 3.7 µM -4% | [5]; [17] 12% | [5]; at 11.0 µM -2% | [5]; at 33.0 µM 1% | [5]; [18] 7% | [5]; at 50.0 µM -6.3% | [5]; at 100.0 µM 19% | [6]; at 1.2 µM -4% | [6]; at 3.7 µM -1% | [6]; [17] -1% | [6]; at 11.0 µM -2% | [6]; at 33.0 µM 1% | [6]; [18] -4% | [6]; at 50.0 µM 1.65% | [6]; at 100.0 µM 10% | [7]; at 1.2 µM -3% | [7]; at 3.7 µM -4% | [7]; at 11.0 µM -3% | [7]; at 33.0 µM 4% | [7]; at 100.0 µM 29% | [8]; [17] -1% | [8]; [18] 33% | [8]; at 50.0 µM 34.1% | [9]; at 1.2 µM -4% | [9]; at 3.7 µM -7% | [9]; at 11.0 µM -11% | [9]; at 33.0 µM -13% | [9]; at 100.0 µM -3% | [10]; [17] -5% | [10]; [18] 15% | [11]; at 1.2 µM -4% | [11]; at 3.7 µM -5% | [11]; [17] -4% | [11]; at 11.0 µM -7% | [11]; at 33.0 µM -7% | [11]; [18] -7% | [11]; at 50.0 µM 11.9% | [11]; at 100.0 µM -1% | [12]; at 1.2 µM -3% | [12]; at 3.7 µM -3% | [12]; at 11.0 µM -5% | [12]; at 33.0 µM -3% | [12]; at 100.0 µM 11% | [13]; at 1.2 µM -2% | [13]; at 3.7 µM -1% | [13]; at 11.0 µM 1% | [13]; at 33.0 µM 4% | [13]; at 100.0 µM 27% | [14]; at 1.2 µM -2% | [14]; at 3.7 µM 0% | [14]; at 11.0 µM 4% | [14]; at 33.0 µM 10% | [14]; at 100.0 µM 50% | [15]; [17] 2% | [15]; [18] 59% | [15]; at 50.0 µM 54.1% | [16]; at 1.2 µM 0% | [16]; at 3.7 µM 5% | [16]; at 11.0 µM 18% | [16]; at 33.0 µM 34%
active: [3]; at 100.0 µM 81% | [10]; at 50.0 µM 80.3% | [16]; at 100.0 µM 80%

CC(C)OP(=O)(OC(C)C)/C(Cl)=N/Nc1ccc([N+](=O)[O-])cc1
active: [1]; at 33.0 µM 90% | [1]; at 100.0 µM 95% | [2]; at 100.0 µM 85% | [3]; at 11.0 µM 93% | [3]; at 33.0 µM 96% | [3]; at 100.0 µM 96% | [4]; at 33.0 µM 78% | [4]; at 100.0 µM 94% | [5]; at 33.0 µM 93% | [5]; [18] 95% | [5]; at 50.0 µM 88.7% | [5]; at 100.0 µM 94% | [6]; at 33.0 µM 81% | [6]; [18] 80% | [6]; at 50.0 µM 81% | [6]; at 100.0 µM 90% | [7]; at 100.0 µM 80% | [8]; [18] 74% | [8]; at 50.0 µM 90.8% | [9]; at 11.0 µM 79% | [9]; at 33.0 µM 95% | [9]; at 100.0 µM 96% | [10]; [18] 80% | [10]; at 50.0 µM 89.2% | [11]; at 11.0 µM 86% | [11]; at 33.0 µM 95% | [11]; [18] 95% | [11]; at 50.0 µM 91.6% | [11]; at 100.0 µM 95% | [12]; at 33.0 µM 71% | [12]; at 100.0 µM 93% | [13]; at 11.0 µM 86% | [13]; at 33.0 µM 96% | [13]; at 100.0 µM 94% | [14]; at 11.0 µM 94% | [14]; at 33.0 µM 97% | [14]; at 100.0 µM 98% | [15]; [18] 97% | [15]; at 50.0 µM 87.3% | [16]; at 11.0 µM 85% | [16]; at 33.0 µM 96% | [16]; at 100.0 µM 96%
inactive: [1]; at 1.2 µM -10% | [1]; at 3.7 µM -6% | [1]; at 11.0 µM 52% | [2]; at 1.2 µM -10% | [2]; at 3.7 µM -10% | [2]; at 11.0 µM 19% | [2]; at 33.0 µM 38% | [3]; at 1.2 µM 25% | [3]; at 3.7 µM 50% | [4]; at 1.2 µM -21% | [4]; at 3.7 µM -29% | [4]; at 11.0 µM 16% | [5]; at 1.2 µM -10% | [5]; at 3.7 µM -21% | [5]; [17] 19% | [5]; at 11.0 µM 61% | [6]; at 1.2 µM -5% | [6]; at 3.7 µM -3% | [6]; [17] 13% | [6]; at 11.0 µM 52% | [7]; at 1.2 µM -8% | [7]; at 3.7 µM 6% | [7]; at 11.0 µM 24% | [7]; at 33.0 µM 34% | [8]; [17] 6% | [9]; at 1.2 µM 18% | [9]; at 3.7 µM 20% | [10]; [17] 28% | [11]; at 1.2 µM -4% | [11]; at 3.7 µM 3% | [11]; [17] 29% | [12]; at 1.2 µM 3% | [12]; at 3.7 µM 5% | [12]; at 11.0 µM 39% | [13]; at 1.2 µM 13% | [13]; at 3.7 µM 23% | [14]; at 1.2 µM 28% | [14]; at 3.7 µM 23% | [15]; [17] 47% | [16]; at 1.2 µM 29% | [16]; at 3.7 µM 28%
